{"source": "PubChem BioAssay (NCATS)", "note": "Results filed as inconclusive are left out. A number with no mark means an inactive call. Activity calls are given as the source filed them. Calls come from the whole dose curve; as a rule, active = well fitted cell-killing curve with a large enough effect; inconclusive = small, poorly fitted or top-dose-only effect, or effect the other way; inactive = flat fitted curve, though single readings scatter."}
{"test_system": "CAOV3", "experiment": "Primary qHTS to identify gynecologic anti-cancer compounds using libraries of approved drugs and bioactive compounds (AID 1345084); note: nearly all actives have a fitted effect of over 55% in size; note: potency is the fitted concentration of half-maximal effect; for activity change, negative = cytotoxicity: % is set by controls: 0 for no effect and ±100 for the full control effect", "details": "Gynecologic cancer cell panel viability, ATPlite luminescence, 48 h; series mostly up to 57.5 µM; activity change, negative = cytotoxicity: at the top concentration", "source_text": "National Center for Advancing Translational Sciences [NCATS] Assay Overview: Chemotherapeutic drug responses vary from cancer to cancer and from patient to patient. These variations could be caused by a number of factors including patient genomic background, tumor mutations, tumor heterogeneity, and aspects of drug treatment. Chemotherapeutic drug resistance is also a common issue and can lead to ineffective treatment and patient death. Here we have profiled the cell killing effects of thousands of compounds to characterize the responses in three gynecological cancers, identify cancer-selective compounds, and understand the diversity of responses to these compounds from pan-cancer suppressors to single cell line selective compounds. In this assay, we screened a 7,914 compound drug library that included approved drug and bioactive compounds in six ovarian, three cervical, and […] placental cancer cell lines using the ATPlite assay for cell viability. […] The cervical cancer cell lines included HeLa, Ca Ski, and C-33 A. The placental cancer cell lines included JEG-3. HEK 293T cells were used as the control cell line to determine the selectivity index. ATPlite is a luminescence based assay reliant on the conversion of a luciferase substrate to light in the presence of ATP. As a cytotoxic compound will suppress growth and decrease the number of cells, the concentration of ATP will decrease, and less light signal will be detected in the well.\nAssay Protocol Summary: 1,000 cells in 4 uL of media were dispensed into white, solid bottom 1536-well plates using a Multidrop Combi (Thermo Scientific). The Assay plates were incubated for 16 hours at 37 C with 5% CO2 in assay plates, followed by the addition of 23 nL of DMSO or drug dissolved in DMSO. Each compound was assayed in five concentrations (0.092, 0.46, 2.3, 11.5, and 57.5 uM), using the automated Wako 1536 Pin Tool workstation and incubated at 37 C with 5% CO2 48 hours. 4 uL of ATPlite, the ATP monitoring reagent, was then added to the each well of the assay plates using the Multidrop Combi reagent dispenser followed by incubation for 15 minutes at room temperature. The resulting luminescence was measured using the ViewLux plate reader."}
{"compound": "C[C@@H]1O[C@@H](O[C@H]2[C@H](OC(=O)[C@]34CCC(C)(C)C[C@H]3C3=CCC5[C@@]6(C)C[C@H](O)[C@H](O[C@@H]7O[C@H](CO)[C@@H](O)[C@H](O)[C@H]7O)[C@@](C)(CO)C6[C@H](O)C[C@@]5(C)[C@]3(C)CC4)OC[C@H](O)[C@@H]2O)[C@H](O)[C@H](O)[C@H]1O[C@@H]1OC[C@@H](O)[C@H](O[C@@H]2OC[C@](O)(CO)[C@H]2O)[C@H]1O", "note": "(stereo not given in full)", "activity change, negative = cytotoxicity": "10.8% [at 6.55 µM]"}
{"compound": "CC(NC(=O)CCc1nc2ccccc2c(=O)[nH]1)c1ccccc1", "note": "(stereo not given)", "activity change, negative = cytotoxicity": "9.91%"}
{"compound": "CC(C(O)/C=C/C(C)(C)O)C1CCC2(C)C3C(=O)C=C4C(CCC(O)C4(C)C)C3(C)CCC12C", "note": "(stereo not given)", "activity change, negative = cytotoxicity": "13.8% [at 25.3 µM]"}
{"compound": "C=CC(C)(O)CC/C=C(\\C)C(=O)OC1C(O)C(CO)OC(OC(=O)C23CCC(C)(C)CC2C2=CCC4C5(C)CCC(OC6OC(COC7OCC(OC(C)=O)C(O)C7OC7OC(COC(C)=O)C(O)C(O)C7O)C(O)C(O)C6O)C(C)(C)C5CCC4(C)C2(C)C(O)C3O)C1OC1OCC(OC2OCC(O)C(OC3OCC(O)C(O)C3O)C2O)C(O)C1O", "note": "(stereo not given)", "activity change, negative = cytotoxicity": "-2.2% [at 6.55 µM]"}
{"compound": "COc1cc2c(cc1O)CC[C@H]1[C@@H]2CC[C@]2(C)[C@H](O)CC[C@@H]12", "activity change, negative = cytotoxicity": "-7.6%"}
{"compound": "CC(C)c1c2cc(-c3ccnc(NC4CCC(NC5CCOCC5)CC4)n3)ccc2nn1C", "note": "(stereo not given)", "activity change, negative = cytotoxicity": "-3.34%"}
{"compound": "CC(C)c1ccc(CO)cc1O[C@@H]1O[C@H](CO)[C@@H](O)[C@H](O)[C@H]1O", "activity change, negative = cytotoxicity": "1.59% [at 38.5 µM]"}
{"compound": "CC1=C(C)C(=O)OC(C(C)C2CCC3C4C5OC5C5(O)CC(OC6OC(CO)C(OC7OC(C)C(O)C(O)C7O)C(O)C6O)CC(O)C5(C)C4CCC23C)C1", "note": "(stereo not given)", "activity change, negative = cytotoxicity": "5.63% [at 25.3 µM]"}
{"compound": "NC1(C(=O)NC(CCO)c2ccc(Cl)cc2)CCN(c2ncnc3[nH]ccc23)CC1", "note": "(stereo not given)", "activity change, negative = cytotoxicity": "-24.9%"}
{"compound": "O=C(CN1C(=O)C2(CCCC2)NCC1c1cc(F)cc(F)c1)Nc1ccc2c(c1)CC1(C2)C(=O)Nc2ncccc21", "note": "(stereo not given)", "activity change, negative = cytotoxicity": "-5.15%"}
{"compound": "CC(=O)c1ccc(O[C@@H]2O[C@H](CO)[C@@H](O)[C@H](O)[C@H]2O)cc1", "activity change, negative = cytotoxicity": "37%"}
{"compound": "O=C(Nc1c(-c2cccs2)nc2ccccn12)c1ccc(Cl)cc1", "activity change, negative = cytotoxicity": "-26.9%"}
{"compound": "C[C@@H]1O[C@@H](O[C@H]2[C@@H]3C=CO[C@@H](O[C@@H]4O[C@H](CO)[C@@H](O)[C@H](O)[C@H]4O)[C@@H]3[C@@]3(CO)O[C@@H]23)[C@H](OC(=O)/C=C/c2ccc(O)c(O)c2)[C@H](O)[C@H]1O", "activity change, negative = cytotoxicity": "-5.38% [at 25.3 µM]"}
{"compound": "C[C@@H]1O[C@@H](O[C@H]2[C@@H](OC(=O)[C@]34CCC(C)(C)CC3C3=CCC5[C@@]6(C)C[C@H](O)[C@H](O[C@@H]7O[C@H](C(=O)O)[C@@H](O)[C@H](O)[C@H]7O)[C@@](C)(C(=O)O)C6CC[C@@]5(C)[C@]3(C)CC4)OC[C@H](O)[C@@H]2O)[C@H](O)[C@H](O)[C@H]1O[C@@H]1OC[C@@H](O)[C@H](O)[C@H]1O", "note": "(stereo not given in full)", "activity change, negative = cytotoxicity": "24.8% [at 11.6 µM]"}
{"compound": "C[C@H](C/C=C/C(C)(C)O)[C@H]1CC[C@@]2(C)[C@@H]3[C@@H](O[C@@H]4O[C@H](CO)[C@@H](O)[C@H](O)[C@H]4O)C=C4C(CC[C@H](O)C4(C)C)[C@]3(C=O)CC[C@]12C", "note": "(stereo not given in full)", "activity change, negative = cytotoxicity": "15.2% [at 25.3 µM]"}
{"compound": "CCOCCOC(=O)/C=C/c1ccc(OC)cc1", "activity change, negative = cytotoxicity": "-0.882%"}
{"compound": "Cc1cccc(S(=O)(=O)N2CCC[C@@H]2CCN2CCC(C)CC2)c1", "activity change, negative = cytotoxicity": "-0.129%"}
{"compound": "COC(=O)C1=COC(O[C@@H]2O[C@H](CO)[C@@H](O)[C@H](O)[C@H]2O)[C@H]2[C@@H]1[C@H](OC(=O)CCc1ccc(O)cc1)C[C@]2(C)O", "note": "(stereo not given in full)", "activity change, negative = cytotoxicity": "8.05% [at 25.3 µM]"}
{"compound": "CC(=O)C12OC(C)(C)OC1CC1C3CCC4=CC(=O)C=CC4(C)C3(F)C(O)CC12C", "note": "(stereo not given)", "activity change, negative = cytotoxicity": "-5.19%"}
{"compound": "CC(C)=CC/C=C(\\C)[C@H]1CC[C@]2(C)[C@@H]1[C@H](O)C[C@@H]1[C@@]3(C)CC[C@H](O)C(C)(C)[C@@H]3[C@@H](O[C@@H]3O[C@H](CO)[C@@H](O)[C@H](O)[C@H]3O)C[C@]12C", "activity change, negative = cytotoxicity": "5.17%"}
{"compound": "COC(=O)C1=C2Nc3ccccc3C23CCN2CCCC(C(C)O)(C1)C23", "note": "(stereo not given)", "activity change, negative = cytotoxicity": "22.4% [at 38.5 µM]"}
{"compound": "CC1OC(OC2C(CO)OC(OCC3OC(OC(=O)C45CCC(C)(C)CC4C4=CCC6C7(C)CCC(OC8OC(CO)C(O)C(OC9OC(CO)C(O)C(O)C9O)C8O)C(C)(C)C7CCC6(C)C4(C)CC5)C(O)C(O)C3O)C(O)C2O)C(O)C(O)C1OC1OC(CO)C(O)C(O)C1O", "note": "(stereo not given)", "activity change, negative = cytotoxicity": "-14.1% [at 6.55 µM]"}
{"compound": "CCCCNc1ccc(-c2ccc(CN3CCOCC3)cn2)c(NC2CCC(O)CC2)c1", "note": "(stereo not given)", "Potency": "1780 nM (active)"}
{"compound": "OC[C@H]1O[C@@H](OC[C@H]2O[C@@H](OC/C=C/c3ccccc3)[C@H](O)[C@@H](O)[C@@H]2O)[C@@H](O)[C@@H]1O", "activity change, negative = cytotoxicity": "14.2% [at 25.3 µM]"}
{"compound": "COC(=O)[C@@H](O)[C@H]1[C@@]2(C)CC3(O)[C@@H](C(=O)[C@H]2O)[C@]24O[C@]25CC(=O)O[C@@H](c2ccoc2)[C@]5(C)CCC4[C@]13C", "note": "(stereo not given in full)", "activity change, negative = cytotoxicity": "16.6% [at 25.3 µM]"}
{"compound": "CC1=C(C(=O)OCc2ccccc2)C(c2ccc(-c3ccccc3)cc2)NC(=O)N1CCCCCC(=O)O", "note": "(stereo not given)", "activity change, negative = cytotoxicity": "-0.304%"}
{"compound": "COc1ccc(F)cc1-c1cc(NC(=O)[C@@H]2CCCNC2)ncc1Cl", "activity change, negative = cytotoxicity": "-40.1%"}
{"compound": "COc1cc(/C=C/CO)cc(OC)c1O[C@@H]1O[C@H](CO[C@@H]2O[C@H](CO)[C@@H](O)[C@H](O)[C@H]2O)[C@@H](O)[C@H](O)[C@H]1O", "activity change, negative = cytotoxicity": "35.6% [at 25.3 µM]"}
{"compound": "O=C(NCC(O)CO)c1ccncc1Nc1ccc(I)cc1F", "note": "(stereo not given)", "activity change, negative = cytotoxicity": "-6.93%"}
{"compound": "COc1c2c(c(C)c3c1C(=O)OC3)O[C@@]1(C)CCC3(C(C)(C)O)OC(=O)CC[C@]3(C)[C@H]1C2", "note": "(stereo not given in full)", "activity change, negative = cytotoxicity": "-2% [at 25.3 µM]"}
{"compound": "CC(C)=CCC(O)/C(C)=C/CO[C@@H]1O[C@H](CO)[C@@H](O)[C@H](O)[C@H]1O", "note": "(stereo not given in full)", "activity change, negative = cytotoxicity": "33.7% [at 38.5 µM]"}
{"compound": "C/C=C1\\[C@H](O[C@@H]2O[C@H](CO)[C@@H](O)[C@H](O)[C@H]2O)OC=C2C(=O)OCCc3ccc(O)c(c3)Oc3ccc(cc3)CCOC(=O)C[C@H]21", "activity change, negative = cytotoxicity": "-27.7% [at 25.3 µM]"}
{"compound": "CC1C=CC2CCCCC2C1CCC1CC(O)CC(=O)O1", "note": "(stereo not given)", "activity change, negative = cytotoxicity": "10.1%"}
{"compound": "COC1=CC(=O)CC(C)C12Oc1cc(OC)cc(O)c1C2=O", "note": "(stereo not given)", "activity change, negative = cytotoxicity": "1.02%"}
{"compound": "CC1=CCC(C(C)(C)O[C@@H]2O[C@H](CO[C@@H]3O[C@@H](C)[C@H](O)[C@@H](O)[C@H]3O)[C@@H](O)[C@H](O)[C@H]2O)CC1", "note": "(stereo not given in full)", "activity change, negative = cytotoxicity": "5.68% [at 25.3 µM]"}
{"compound": "CC1OC(OC2C(O)C(OC3CCC4(C)C(CCC5(C)C4CC=C4C6CC(C)(COC7OC(CO)C(O)C(O)C7O)CC(O)C6(C)CCC45C)C3(C)C)OC(C(=O)O)C2O)C(O)C(O)C1OC1OCC(O)C(O)C1O", "note": "(stereo not given)", "activity change, negative = cytotoxicity": "-0.364% [at 11.6 µM]"}
{"compound": "O=C(CCc1nnc2n(Cc3ccc(Cl)cc3)c(=O)c3ccccc3n12)NCCC1=CCCCC1", "activity change, negative = cytotoxicity": "-3.84%"}
{"compound": "O=C(C(c1ccccc1)c1ccccc1)N1CCN(CC(O)COc2cccc3ncccc23)CC1", "note": "(stereo not given)", "activity change, negative = cytotoxicity": "-0.642%"}
{"compound": "C[C@@H]1C[C@@H](O)[C@@]23CO[C@@H](O)[C@@H]2CCC[C@@H]3[C@@]12C[C@@H](c1ccoc1)OC2=O", "activity change, negative = cytotoxicity": "7.05% [at 38.5 µM]"}
{"compound": "CC1CC(C(O)C(C)(C)O)OC2CC3(C)C4(C)CCC5C(C)(C)C(=O)CCC5(C)C4CCC3(O)C12O", "note": "(stereo not given)", "activity change, negative = cytotoxicity": "2.74% [at 25.3 µM]"}
